Reference: PubChem BioAssay AID1347165 (National Center for Advancing Translational Sciences (NCATS), 2019)
The whole screen tested about 220,000 compounds, of which about 5,700 (2.6%) were called active. Where a call stands in place of a potency, no number is given. Roughly 18% stayed inconclusive and do not appear here. Calls follow the shape of the dose curve; as a rule, active = well fitted inhibition curve with a large enough effect; inconclusive = small, poorly fitted or top-dose-only effect; inactive = no such curve, though single readings can be large or run the other way. The full list was thinned out, with actives kept by preference.
Also: nearly all actives have a fitted effect of over 70% in size.
Potency is read from the fitted curve at half-maximal effect.

Each molecule was assayed against Lysine-specific demethylase 5B (Homo sapiens) (UniProt Q9UGL1) (assay: Primary screen for KDM5B Histone Demethylases FDH-coupled qHTS). Conditions: FDH-coupled NADH fluorescence (FDH is formaldehyde dehydrogenase); series mostly up to 57.7 µM.
Lysine-specific demethylase 5B (Homo sapiens), sequence (Q9UGL1 whole entry, looked up, the tested form may be a part): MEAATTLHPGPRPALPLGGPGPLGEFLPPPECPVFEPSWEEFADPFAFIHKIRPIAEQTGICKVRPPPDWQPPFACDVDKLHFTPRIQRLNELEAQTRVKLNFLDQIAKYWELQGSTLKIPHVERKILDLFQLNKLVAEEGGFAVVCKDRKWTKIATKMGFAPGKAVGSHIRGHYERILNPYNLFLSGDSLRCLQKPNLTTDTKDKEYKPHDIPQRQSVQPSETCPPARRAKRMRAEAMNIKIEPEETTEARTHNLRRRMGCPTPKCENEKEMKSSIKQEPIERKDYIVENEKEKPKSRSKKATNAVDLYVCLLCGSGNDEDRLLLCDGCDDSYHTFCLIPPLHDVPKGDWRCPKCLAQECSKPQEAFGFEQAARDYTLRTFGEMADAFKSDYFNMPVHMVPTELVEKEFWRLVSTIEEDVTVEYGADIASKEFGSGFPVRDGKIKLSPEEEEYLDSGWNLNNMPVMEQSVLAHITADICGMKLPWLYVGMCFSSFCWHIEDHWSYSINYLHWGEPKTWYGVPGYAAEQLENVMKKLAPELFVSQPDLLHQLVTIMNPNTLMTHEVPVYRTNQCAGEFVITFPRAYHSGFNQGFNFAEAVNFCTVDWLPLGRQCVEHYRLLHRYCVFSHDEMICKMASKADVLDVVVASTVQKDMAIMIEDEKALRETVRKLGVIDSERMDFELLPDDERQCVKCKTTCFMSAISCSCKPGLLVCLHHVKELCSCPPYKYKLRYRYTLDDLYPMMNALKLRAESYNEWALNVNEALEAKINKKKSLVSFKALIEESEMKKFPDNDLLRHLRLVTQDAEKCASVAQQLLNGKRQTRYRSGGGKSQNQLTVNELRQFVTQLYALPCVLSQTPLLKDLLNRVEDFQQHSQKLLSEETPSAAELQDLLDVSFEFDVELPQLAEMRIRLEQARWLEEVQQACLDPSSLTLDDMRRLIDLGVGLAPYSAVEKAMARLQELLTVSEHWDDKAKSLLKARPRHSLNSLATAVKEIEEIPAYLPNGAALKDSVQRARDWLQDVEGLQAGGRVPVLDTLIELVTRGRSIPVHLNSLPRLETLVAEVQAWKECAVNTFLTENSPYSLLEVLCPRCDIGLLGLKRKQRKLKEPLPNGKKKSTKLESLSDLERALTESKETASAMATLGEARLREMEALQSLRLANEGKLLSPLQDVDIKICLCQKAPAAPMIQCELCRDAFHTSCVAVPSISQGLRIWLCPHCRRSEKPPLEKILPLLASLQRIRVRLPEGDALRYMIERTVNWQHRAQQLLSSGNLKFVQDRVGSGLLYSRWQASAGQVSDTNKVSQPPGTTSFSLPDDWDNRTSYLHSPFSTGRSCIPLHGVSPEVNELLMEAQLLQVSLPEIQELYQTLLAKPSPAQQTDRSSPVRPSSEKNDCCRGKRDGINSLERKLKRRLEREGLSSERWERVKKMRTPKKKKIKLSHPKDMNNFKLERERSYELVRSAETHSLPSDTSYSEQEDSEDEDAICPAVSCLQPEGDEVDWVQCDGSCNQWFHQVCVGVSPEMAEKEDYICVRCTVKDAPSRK
Procedure, shortened: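 Inhibition is measured as reduced NADH fluorescence generation from FDH coupling to formaldehyde release. Truncated KDM5BΔAP at 200 nM final acts on H3K4me3 peptide (12.5 µM in substrate mix) in pH 7.5 HEPES buffer with Tween-20, 30 min, room temperature.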
`O=C(Nc1c(-c2ccc(F)cc2)nc2ccccn12)c1cccc(F)c1` was tested, and the Potency was “inactive”. With `CC(C)C1=C/C(=C/c2ccccc2)C(C)/C(=C/c2ccccc2)C1=O` (configuration not stated) the Potency was “inactive”. For `CSc1ccc(CNC(=O)c2cc3c(N4CCCC4)nc(C)cn3n2)cc1`, the Potency was 28.2 µM (active). In the case of `O=C(Nc1ccccc1Cc1ccccc1)c1cccc[n+]1[O-]`, the Potency was “inactive”. For `COc1ccc(-c2nc(C3CC(=O)N(c4ccc(F)c(Cl)c4)C3)no2)cc1OC` (configuration not stated), the Potency was 31.6 µM (active). For `Cc1ccccc1OCc1nnc(SCC(=O)c2ccc(Cl)cc2)n1C`, the Potency was “inactive”. In the case of `COc1cccc(CN2Cc3nc(Nc4cccc(F)c4)ccc3OCC2=O)c1`, the Potency was 28.2 µM (active). With `CNS(=O)(=O)c1ccc(NC(=O)Nc2ccc3c(c2)OCO3)cc1` the Potency was “inactive”. In the case of `COCCNC(=O)c1cc(-c2cccc(Cl)c2)on1`, the Potency was “inactive”. In the case of `Cc1nn(CC(=O)NC(C)(C)C)c(C)c1S(=O)(=O)N1CCCC(C(=O)N2CCC(C)CC2)C1` (configuration not stated), the Potency was “inactive”. For `C=CCn1c(COc2cc(C)c(Cl)c(C)c2)n[nH]c1=S`, the Potency was “inactive”. With `O=C(Nc1ccccc1)O[C@@H]1CO[C@H]2[C@@H]1OC[C@@H]2NS(=O)(=O)c1cccc2cccnc12` the Potency was “inactive”. In the case of `O=C(N[C@H]1CCOC[C@H]1C1CCOCC1)c1cccc2nccnc12`, the Potency was “inactive”. `O=c1[nH]c(-c2ccncc2)nc2c1CCN(S(=O)(=O)N1CCCC1)C2` was tested, and the Potency was “inactive”. In the case of `CSc1ccccc1N=Cc1ccc(Cl)c(Cl)c1`, the Potency was “inactive”. With `COc1cccc(C2Cn3nnc(-c4nc(-c5ccccc5F)no4)c3CO2)c1` (configuration not stated) the Potency was “inactive”. In the case of `O=C(Nc1cc(F)ccc1F)N1CCC2(CC1)Oc1ccccc1C(=O)N2Cc1ccccc1F`, the Potency was “inactive”. With `O=C(Cn1cccc1-c1nc(-c2ccccc2)no1)Nc1ccccc1F` the Potency was “inactive”. `Cc1ccc(-n2c(SC(C)C(=O)c3ccc(F)c(F)c3)nnc2N2CCOCC2)cc1` (configuration not stated) was tested, and the Potency was “inactive”. With `Cc1cccc(NC(=O)CSCC(=O)Nc2nnc(C3CC3)s2)c1` the Potency was “inactive”. In the case of `COc1ccccc1-c1nc(C(=O)NCc2cccs2)n2ccncc12`, the Potency was 28.2 µM (active). In the case of `O=C(Cc1cccc(F)c1)NC1CCC(c2ccccc2)CC1` (configuration not stated), the Potency was “inactive”. With `CC(C)NC(=S)N/N=C1\CCc2ccccc21` the Potency was “inactive”. For `CCCc1nc(SCC(=O)N2CCCC2)c2c(=O)n(C)c(=O)n(C)c2n1`, the Potency was “inactive”. In the case of `Cc1ccc2[nH]cc(CCNC(=O)c3ccccc3C)c2c1`, the Potency was “inactive”. In the case of `Nc1nc2c(s1)C(c1ccccc1)CC(=O)N2` (configuration not stated), the Potency was 28.2 µM (active). In the case of `O=C1Nc2cnccc2C2(CCN(C(=O)c3ccccc3F)C2)O1` (configuration not stated), the Potency was 31.6 µM (active). For `Fc1ccc(-c2ccnc3nc(C4CCC4)nn23)cc1`, the Potency was 31.6 µM (active). `Cc1ccc(-c2noc(Cn3cnc(C#N)n3)n2)cc1` was tested, and the Potency was “inactive”. In the case of `O=C(c1cc2ccccc2oc1=O)N1CCC(Cc2ccccc2)CC1`, the Potency was “inactive”. With `Cn1cnnc1C1CCCN(S(=O)(=O)N2CCCCC2)C1` (configuration not stated) the Potency was “inactive”. For `O=c1oc2ccc(F)cc2cc1S(=O)(=O)N1CCCCCC1`, the Potency was “inactive”. In the case of `O=C(NC1CCN(c2cc(-c3cccs3)[nH]n2)C1)c1ccc(Br)cc1` (configuration not stated), the Potency was 4.47 µM (active). With `O=C(O)c1ccc(C(=O)C2CCCCC2C(=O)O)cc1` (configuration not stated) the Potency was “inactive”. For `COc1ccccc1-c1noc(COC(=O)c2ccc3c(c2)NC(=O)CS3)n1`, the Potency was “inactive”. `O=Cc1cccc(-c2cc(F)cc(F)c2)c1` was tested, and the Potency was “inactive”. For `Cc1ccccc1/C=C1\Oc2cc(OS(C)(=O)=O)ccc2C1=O`, the Potency was “inactive”. With `O=C(c1cc2cccnn2n1)N1CCOCC1` the Potency was 31.6 µM (active). `COc1ccc(-c2cc(C(=O)N3CCN(CC(=O)N4CCOCC4)CC3)c3ccccc3n2)cc1` was tested, and the Potency was “inactive”. In the case of `CCOc1ccccc1CN1CCC2(CCN(C(=O)c3cccc(Cl)c3)CC2)Oc2ccccc21`, the Potency was 25.1 µM (active). With `COc1ccc(Cl)cc1NC(=O)N1CCC2(CC1)N=C(c1ccc(C)c(C)c1)C(=O)N2` the Potency was “inactive”. In the case of `O=C(O)COc1ccc2c(=O)c(Oc3ccc(Cl)cc3)coc2c1`, the Potency was “inactive”. With `O=C(NCCc1nc2ccccc2[nH]1)c1ccc(N2CCCN(Cc3ccccc3)C2=O)cc1` the Potency was “inactive”. For `CC(C)CN[C@H]1[C@H](O)[C@H](O)C[C@@H]1c1ccc(N2CCOCC2)nc1`, the Potency was 35.5 µM (active). `COC(=O)c1ccc(COc2c(Cl)cccc2Cl)cc1` was tested, and the Potency was “inactive”. For `CCOc1cccc(CN2CCC3(CC2)CN(C)CC3COC)c1` (configuration not stated), the Potency was 14.1 µM (active). With `Cc1ccc(S(=O)(=O)N2CC(C)N(S(C)(=O)=O)C2)cc1` (configuration not stated) the Potency was “inactive”. With `COc1ccc(-c2c(NC(=O)C(C)C)oc3c(C)cccc3c2=O)cc1` the Potency was “inactive”. `O=C(Nc1ccc(N2CCOCC2)c(Cl)c1)c1ccc2c3c(cccc13)CC2` was tested, and the Potency was “inactive”. In the case of `O=C(CCNC(=O)c1cnccn1)Nc1ccccc1Cc1ccccc1`, the Potency was “inactive”. In the case of `C=CCn1c(SCc2coc(-c3cccc(Cl)c3)n2)nnc1C1CCS(=O)(=O)C1` (configuration not stated), the Potency was “inactive”. `CCc1noc(-c2cccn3c(CNC(=O)c4cccc(Cl)c4)nnc23)n1` was tested, and the Potency was 31.6 µM (active). For `CCC(Sc1nc2ncccc2[nH]1)C(=O)Nc1ccc(C)c(Cl)c1` (configuration not stated), the Potency was “inactive”. For `COc1ccc(C(=O)N2CCCC3(C2)C(=NC2CCCC2)NC(=O)N3c2cc(F)cc(F)c2)cc1` (configuration not stated), the Potency was “inactive”. `c1cc(N2CCOCC2)ccc1-c1cc(-c2cn[nH]c2)c2cncn2c1` was tested, and the Potency was 28.2 µM (active). `COc1ccc(CNC(=O)c2ccc(CS(=O)c3ccc(C)cc3)o2)cc1OC` (configuration not stated) was tested, and the Potency was “inactive”. For `Cc1nnn2c(C(=O)NC3CC3)cccc12`, the Potency was 35.5 µM (active). `CN(C(=O)Cn1c(=O)n(C)c(=O)c2sccc21)c1ccccc1` was tested, and the Potency was “inactive”. In the case of `OC(c1nc2ccc(F)cc2[nH]1)C(O)c1nc2ccc(F)cc2[nH]1` (configuration not stated), the Potency was “inactive”. `COc1ccccc1-c1cn(C)c(=O)n2cc(COc3ccc(C(=O)O)cc3)nc12` was tested, and the Potency was “inactive”. For `O=C(c1ccc(C(F)(F)F)cc1)N1CCn2c(nn(-c3cccc(Cl)c3)c2=O)C1`, the Potency was “inactive”. In the case of `Fc1ccc(N2CCCN(CC3[C@H]4CNC[C@@H]34)CC2)cc1` (some centres not stated), the Potency was “inactive”. In the case of `Cc1ccc2c(CN3CCN(CCc4ccccn4)CC3)cc(=O)oc2c1`, the Potency was “inactive”. With `O=C(Cc1cccc(Cl)c1)N1CCC2(CN[S+](=O)([O-])c3cccnc3O2)C1` (configuration not stated) the Potency was “inactive”. For `Oc1ccc(-c2ccc(-c3nc(CCc4ccccc4)no3)cn2)cc1`, the Potency was 25.1 µM (active). `O=C(NCC1Cn2cccc2CN1Cc1ccccc1)c1ccco1` (configuration not stated) was tested, and the Potency was 28.2 µM (active). In the case of `O=S(=O)(c1ccccc1Cl)N1CCN(C/C=C/c2ccccc2)CC1`, the Potency was “inactive”. With `CC(C)NC(NC(=O)c1ccc(C(C)(C)C)cc1)C(Cl)(Cl)Cl` (configuration not stated) the Potency was “inactive”. `Oc1ccc(-c2nc3ccc(Cl)cn3c2Nc2ccc3c(c2)OCO3)cc1` was tested, and the Potency was “inactive”. `CCOc1nccnc1NC1CCN(C(=O)c2cccnc2)CC1` was tested, and the Potency was 28.2 µM (active). `Cn1nc(CC(=O)Nc2cccc(Cl)c2)c2ccccc2c1=O` was tested, and the Potency was “inactive”. In the case of `O=C(Nc1ccc2oc(-c3ccc(F)cc3)nc2c1)c1ccc2c(c1)OCCO2`, the Potency was “inactive”. With `Cc1nn(-c2ccc(C(C)C)cc2)c(C)c1[C@@H]1C=C[C@@H](NC(=O)Nc2ccccc2)C1` the Potency was “inactive”. With `COCCCNS(=O)(=O)c1cccc(S(=O)(=O)c2cccc(S(=O)(=O)NCCCOC)c2)c1` the Potency was “inactive”. With `O=C(N[C@@H]1CN(Cc2c(F)cccc2F)C[C@H]1CO)c1ccccc1` the Potency was “inactive”. In the case of `CCCC(=O)Nc1ccc2c(c1)nc(CCNC(=O)c1ccco1)n2C`, the Potency was “inactive”. In the case of `CCc1noc(-c2cccn3c(CNC(=O)C(CC)c4ccccc4)nnc23)n1` (configuration not stated), the Potency was 28.2 µM (active). `CC#CC(=O)N1CCCC(C(=O)Nc2cccc(-c3cccc(C)c3)c2)C1` (configuration not stated) was tested, and the Potency was “inactive”. In the case of `CC(C)C(NC(=O)Cc1ccc(N2CCCC2=O)cc1)c1nc2ccccc2[nH]1` (configuration not stated), the Potency was “inactive”. For `Cc1ccc2nc(COc3ccc(NC(=O)COc4ccccc4F)cc3)cc(=O)n2c1`, the Potency was “inactive”. With `O=C(COc1ccccc1)Nc1ccc2c(=O)c3ccccc3oc2c1` the Potency was “inactive”. In the case of `O=C(NCC1Cn2cccc2C(=O)N1Cc1ccccc1)c1ccc(F)cc1` (configuration not stated), the Potency was “inactive”. With `COc1ccc(N2CCN(C3CCCN(CC(=O)N(C)C(C)C)C3)CC2)cc1` (configuration not stated) the Potency was “inactive”. With `CC(C)(C)C(=O)NCCCC(=O)NCCc1cccs1` the Potency was “inactive”. In the case of `Cc1nn(-c2ccccc2)c(C)c1[C@@H]1C=C[C@@H](NC(=O)c2ccc3c(c2)OCO3)C1`, the Potency was “inactive”. In the case of `O=C(c1cnc[nH]1)N1C[C@@H](COCC2CC2)[C@H](c2ccccn2)C1`, the Potency was “inactive”. In the case of `CCCNC(=O)N1CC(Oc2ccc(-c3nc(C)no3)cc2)C1`, the Potency was “inactive”. With `COc1ccc2nc(C)c(C(=O)N(C)CC3COc4ccccc4O3)cc2c1` (configuration not stated) the Potency was “inactive”. `O=C(CSc1ncc(CO)n1Cc1ccc(F)cc1)NCc1ccc2c(c1)OCO2` was tested, and the Potency was “inactive”. For `CCNCc1ccccc1C(F)(F)F`, the Potency was “inactive”. For `Cc1ccc(CN2CCNC(=O)C2CC(=O)NC2(CO)CCCC2)cc1` (configuration not stated), the Potency was “inactive”. With `CCNC(=O)NC(=O)CSc1nc(-c2ccco2)nc2ccccc12` the Potency was “inactive”. In the case of `Cc1ccc(-c2nc(C#N)c(NCCCn3ccnc3)o2)cc1`, the Potency was “inactive”. With `CCc1nc2ccc(C(=O)NCCCN(CC)CC)cc2nc1CC` the Potency was “inactive”. With `COc1ccc(-c2c3c(=O)n(C)c(=O)n(C)c3c3n2C(C)(C)COC3c2cccc(OC)c2)cc1` (configuration not stated) the Potency was “inactive”. `CCC(=O)Nc1cc(C(=O)NCc2ccc(N3CCOCC3)cc2)c2ccc(C)nc2c1` was tested, and the Potency was 14.1 µM (active). In the case of `COc1ccc(Nc2ccccc2)cc1`, the Potency was “inactive”. For `CN1[C@@H](CCC(=O)N2CCN(c3ccccc3)CC2)CNC(=O)[C@H]2NCC[C@H]21`, the Potency was “inactive”. For `CCC(C)NC(=O)c1sccc1-c1ccccc1` (configuration not stated), the Potency was “inactive”. `CCCCCCCCOc1ccc(C(=O)c2ccccc2O)c(O)c1` was tested, and the Potency was “inactive”. In the case of `Cc1ccc(OCC(O)Cn2cnc3sccc3c2=O)c(C)c1` (configuration not stated), the Potency was “inactive”. `O=C(CC(NC(=O)c1ccccc1)c1ccccc1)NCc1cccs1` (configuration not stated) was tested, and the Potency was “inactive”.
